SKOV3 invasion: Primary qHTS assay for Inhibitors of ovarian cancer metastasis using an organotypic tumor microenvironment (TME) model; SKOV3ip1-GFP adhesion/invasion on 3D omental model, fluorescence; Potency, µM (highest dose often 45.8 µM), most hits filed as inhibitors; 46,000 compounds, 0.1% hits; AID 1963576, 2024; also: nearly all actives have a fitted effect of over 65% in size
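qHTS, 4-pt dose (0.36-46 umol/L); SKOV3ip1-GFP, 1,200 cells/well, no FBS; primary omental fibroblast/mesothelial co-culture 48 h pre-grown; 2 h RT + 16 h 37 C; PBS wash, 4% PFA; GFP count 488/509 nm.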
S16 F2sN tox: Cell viability qHTS assay in S16 Pmp22-F2sN cells; S16 Pmp22-F2sN Schwann cells viability, CellTiter-Glo, 24 h; Potency, µM (doses to about 57.5 µM), usual class: cytotoxic; 43,000 compounds, 0.48% hits; also: nearly all actives have a fitted effect of over 65% in size
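S16 Schwann cells carrying the Pmp22-F2sN reporter, seeded in 1536-well format, were exposed to library compounds for 24 h at 37C. Viability was read as CellTiter-Glo luminescence after 15 min at room temperature.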
p53null 32C tox: qHTS Screen for Compounds that Selectively Target Cancer Cells with p53 Mutations: Cytotoxicity of p53 Null Cells at the Permissive Temperature. Potency, µM (top dose mostly 46.1 µM), usual class: cytotoxic. 55,000 compounds, 0.62% hits. H1299-neo p53 null cells, ATP luminescence, 24 h, 32C; also: nearly all actives have a fitted effect of over 55% in size
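Overnight 37C seeding (600 cells/well) of H1299-neo preceded a 24 hr, 32C exposure to compounds up to 46 uM. ATP levels, read by luminescence after 20 min at RT, indicated surviving cells.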
PMP22 txn prim: Cell-based coincidence reporter assay to measure PMP22 gene transcription in S16 Pmp22-F2sN cells - Primary screen. AID 1508649, 2021. 43,000 compounds, 2% hits. S16 Pmp22-F2sN Schwann cells (luciferase reporters placed in the Pmp22 gene), FLuc/NLuc coincidence luminescence, 24 h. Potency, µM (titrated, usually from 57.5 µM), actives largely listed as inhibitors; active = clear falling dose curves in both reporters; inconclusive = both reporters move, but less clearly or upward; inactive = either reporter flat; the % is the NLuc reporter signal
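S16 Schwann cells carrying FLuc/NLuc coincidence reporter in the Pmp22 3' UTR treated with compound 24 h at 37C; FLuc then NLuc luminescence read sequentially by dual-luciferase reagents.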
pS6 MEF inh: Acumen qHTS Assay for Inhibitors of the mTORC1 Signaling Pathway in MEF (Tsc2-/-, p53-/-) Cells: Sytravon; Potency, µM (top dose mostly 38.3 µM), usual class: inhibitors; 44,000 compounds, 0.78% hits; Tsc2-/- p53-/- MEF, phospho-rpS6 immunofluorescence/PI, 24 h; also: nearly all actives have a fitted effect of over 50% in size
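Cell-based qHTS: Tsc2-/- p53-/- MEF, 24 h cpd, 37 °C; fix/perm, anti-phospho-S6 Alexa-488 + PI; Acumen 488 nm scan; pS6/PI ratio, % positive cells; rapamycin 7.5 nM = inhibition ref; PI count = viability.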
p53null 39C kill: qHTS Screen for Compounds that Selectively Target Cancer Cells with p53 Mutations: Cytotoxicity of p53 Null Cells at the Nonpermissive Temperature. AID 904, 2007. 55,000 compounds, 0.97% hits. Potency, µM (highest dose often 46.1 µM), most hits filed as cytotoxic. H1299 p53-null (neo) cells, 39C, ATPlite viability, 24 h; also: nearly all actives have a fitted effect of over 50% in size
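H1299 lung cancer cells, p53-null (H1299-neo) or expressing p53 A138V (H1299-p53A138V), were plated overnight at 37C, then exposed to compounds at up to 46 uM for 24 hr at 39C. Viability was read by ATP-based luminescence.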
Numbers stand for hits. Most compounds without a hit are left out; they make up all but 3% or so of the library. Unless noted, calls follow the shape of the dose curve; as a rule, active = well fitted curve in the direction sought with a large enough effect; inconclusive = small, poorly fitted or top-dose-only effect, or another doubt; inactive = no such curve, though single readings can be large; an effect the other way counts as inactive or inconclusive.

How did COc1cccc(-n2c(SCC(=O)Nc3cccc(Cl)c3)nc3c(oc4ccccc43)c2=O)c1 do in these assays?
SKOV3 invasion: inactive; S16 F2sN tox: inactive; p53null 32C tox: inactive; PMP22 txn prim: inactive; pS6 MEF inh: inactive; p53null 39C kill: inactive

Results for Cc1cc(C)cc(NC(=O)Cn2c(=O)oc3cc(S(=O)(=O)N4CCCC4)ccc32)c1 ?
SKOV3 invasion: inactive; S16 F2sN tox: inactive; p53null 32C tox: inactive; PMP22 txn prim: inactive; pS6 MEF inh: inactive; p53null 39C kill: inactive

Results for CCN(CC)CCNC(=O)c1ccc2c(=O)n3nc(Nc4ccccc4OC)sc3nc2c1 ?
SKOV3 invasion: inactive; S16 F2sN tox: inactive; p53null 32C tox: inactive; PMP22 txn prim: inconclusive; pS6 MEF inh: inactive; p53null 39C kill: inconclusive

What do the screens show for `CC(=Cc1ccccc1)C=C1SC(=S)N(CC(=O)O)C1=O`?
SKOV3 invasion: inactive

How did O=C(Nc1cccc(C(=O)N2CCCCC2)c1)c1nsc2ccccc12 do in these assays?
SKOV3 invasion: inactive; S16 F2sN tox: inactive; p53null 32C tox: inconclusive; PMP22 txn prim: inactive; pS6 MEF inh: inactive; p53null 39C kill: 10µM

How did CC(C)CN(c1ccccc1)S(=O)(=O)c1nnc(NC(=O)c2ccco2)s1 do in these assays?
SKOV3 invasion: inactive; S16 F2sN tox: inactive; p53null 32C tox: inconclusive; PMP22 txn prim: inactive; pS6 MEF inh: inactive; p53null 39C kill: 2µM

How did CCOc1ccc(CCNCc2c(C(=O)O)n(Cc3ccc(C)cc3)c3cc(OC)ccc23)cc1 do in these assays?
SKOV3 invasion: inactive; S16 F2sN tox: inactive; p53null 32C tox: inactive; PMP22 txn prim: inconclusive; pS6 MEF inh: 12µM; p53null 39C kill: inactive

How did CC(C)(F)C[C@H](N[C@@H](c1ccc(-c2ccc(S(C)(=O)=O)cc2)cc1)C(F)(F)F)C(=O)NC1(C#N)CC1 do in these assays?
SKOV3 invasion: inactive

What do the screens show for `Cc1ccc(C)c(Nc2nc3nonc3nc2Nc2cccc(C)c2C)c1`?
SKOV3 invasion: inactive; S16 F2sN tox: inconclusive; p53null 32C tox: inactive; PMP22 txn prim: inconclusive; pS6 MEF inh: inactive; p53null 39C kill: inconclusive

Results for Cc1cc(C)c(S(=O)(=O)NCC(c2ccco2)S(=O)(=O)c2cccs2)c(C)c1 (centres undefined) ?
SKOV3 invasion: inactive; S16 F2sN tox: 17.8µM; p53null 32C tox: inactive; PMP22 txn prim: inconclusive; pS6 MEF inh: inactive; p53null 39C kill: inactive

What do the screens show for `COc1cc(C2CC(=O)c3c([nH]c(C(=O)OCC4CCCCC4)c3C)C2)cc(OC)c1OC` (centres undefined)?
SKOV3 invasion: inactive; S16 F2sN tox: inactive; p53null 32C tox: inactive; PMP22 txn prim: 5.7µM; pS6 MEF inh: inactive; p53null 39C kill: inactive

How did CCCS(=O)(=O)c1ncc(Cl)c(C(=O)N(Cc2ccccc2)Cc2ccco2)n1 do in these assays?
SKOV3 invasion: 2.2µM; S16 F2sN tox: 2.2µM; p53null 32C tox: 22µM; PMP22 txn prim: 6.4µM; pS6 MEF inh: 16µM; p53null 39C kill: inconclusive

How did Cc1cccc(-n2ccnc2SCC(=O)Nc2nc3ccccc3s2)c1 do in these assays?
SKOV3 invasion: inactive; S16 F2sN tox: inactive; p53null 32C tox: inactive; PMP22 txn prim: inactive; pS6 MEF inh: inactive; p53null 39C kill: inactive

Results for CCn1c(-c2nonc2N)nc2cnc(Oc3cccc(NC(=O)c4ccc(OCCN5CCOCC5)cc4)c3)cc21 ?
SKOV3 invasion: inactive

What do the screens show for `Brc1ccc(Nc2c3c(nc4nncn24)CCC3)cc1`?
SKOV3 invasion: inactive; S16 F2sN tox: inactive; p53null 32C tox: inactive; PMP22 txn prim: inconclusive; pS6 MEF inh: 5.85µM; p53null 39C kill: inactive

How did O=C(O)c1ccc(NC(=O)c2cc3ccccc3o2)cc1 do in these assays?
SKOV3 invasion: inactive; S16 F2sN tox: inactive; p53null 32C tox: 13µM; PMP22 txn prim: inactive; pS6 MEF inh: inactive; p53null 39C kill: inconclusive

What do the screens show for `COc1ccc(-n2c(/C=C/c3cc(OC)c(OC)cc3OC)nc3cc4ccccc4cc3c2=O)cc1Cl`?
SKOV3 invasion: inactive; S16 F2sN tox: inactive; p53null 32C tox: inactive; PMP22 txn prim: inactive; pS6 MEF inh: inconclusive; p53null 39C kill: inactive

Results for CCOc1cc(C(c2c(C)[nH]n(-c3ccccc3)c2=O)c2c(C)[nH]n(-c3ccccc3)c2=O)ccc1O ?
SKOV3 invasion: inconclusive; S16 F2sN tox: inactive; p53null 32C tox: inactive; PMP22 txn prim: 9.5µM; pS6 MEF inh: inactive; p53null 39C kill: inactive

Results for CC(C)Oc1cccc(C2CC(=O)Nc3cc4c(cc32)OCO4)c1 (centres undefined) ?
SKOV3 invasion: inactive; S16 F2sN tox: inconclusive; p53null 32C tox: inactive; PMP22 txn prim: 4.3µM; pS6 MEF inh: 6.6µM; p53null 39C kill: inconclusive

What do the screens show for `CCOc1ccc(-c2cn3c(n2)sc2cc(C(=O)NCCCN(CC)CC)ccc23)cc1`?
SKOV3 invasion: inconclusive; S16 F2sN tox: 10µM; p53null 32C tox: inactive; PMP22 txn prim: 4.5µM; pS6 MEF inh: inactive; p53null 39C kill: inactive

What do the screens show for `COc1cc(C2CC(=O)c3c([nH]c(C(=O)OC4CCCCC4)c3C)C2)cc(OC)c1OC` (centres undefined)?
SKOV3 invasion: inconclusive; S16 F2sN tox: inconclusive; p53null 32C tox: inactive; PMP22 txn prim: 18µM; pS6 MEF inh: inconclusive; p53null 39C kill: inactive

What do the screens show for `Cc1cc(C)cc(OC(=O)c2cc(-c3ccc4c(c3)OCCO4)on2)c1`?
SKOV3 invasion: inactive; S16 F2sN tox: inactive; p53null 32C tox: inconclusive; PMP22 txn prim: inactive; pS6 MEF inh: inactive; p53null 39C kill: 32µM

What do the screens show for `Cc1ccc(/C=C/c2nc3ccccc3n2S(=O)(=O)c2ccc(Br)cc2)cc1`?
SKOV3 invasion: inactive; S16 F2sN tox: inconclusive; p53null 32C tox: 6.31µM; PMP22 txn prim: inconclusive; pS6 MEF inh: inactive; p53null 39C kill: inactive

Results for CCOC(=O)c1ccc(NC(=O)c2nc(S(=O)(=O)Cc3ccccc3)ncc2Cl)cc1 ?
SKOV3 invasion: inconclusive; S16 F2sN tox: 5µM; p53null 32C tox: inactive; PMP22 txn prim: 1.9µM; pS6 MEF inh: inconclusive; p53null 39C kill: inactive

Results for CN1CCN(c2ncc(-c3cc(Cl)cc(Cl)c3Cl)c(N)n2)CC1 ?
SKOV3 invasion: inactive

Results for NC1CCC(Nc2nc(Nc3ccc(C(=O)N4CCCCC4)cc3)c3ncn(-c4cccc(F)c4)c3n2)CC1 (centres undefined) ?
SKOV3 invasion: inactive

Results for Cc1ccccc1Nc1c(-c2cccc(O)c2)nc2ccc(Br)cn12 ?
SKOV3 invasion: inactive; S16 F2sN tox: inactive; p53null 32C tox: inactive; PMP22 txn prim: inactive; pS6 MEF inh: inactive; p53null 39C kill: inactive

How did Cc1ccccc1NC(=O)Cn1c(=O)n(CCC(=O)NCc2ccc3c(c2)OCO3)c(=O)c2sccc21 do in these assays?
SKOV3 invasion: inactive; S16 F2sN tox: inactive; p53null 32C tox: inactive; PMP22 txn prim: inactive; pS6 MEF inh: inactive; p53null 39C kill: inconclusive
